High-throughput results from PubChem BioAssay.
This is a sample that favours compounds with a hit; in the whole collection about 3.5% have one here.
FBW7 activator: activators of human E3 ligase FBW7 | Q969H0 | AlphaScreen FBW7–phospho-cyclin E peptide binding, activator screen | normalized activity (activation), % at 26.1 µM | actives 0.13% (n = 650,000); in the data active = normalized activity above about 1.9%;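 also: purified mutant Fbw7 with reduced substrate affinity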
MITF inh: human MITF inhibition, primary screen; O75030; AlphaScreen MITF homodimerization, bead proximity signal; inhibition, % at 2.6 µM; actives 0.91% (n = 650,000); AID 1259374; in the data active = inhibition above about 50%;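 also: 0% = vehicle wells with protein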
Target sequence (O75030 whole entry, looked up): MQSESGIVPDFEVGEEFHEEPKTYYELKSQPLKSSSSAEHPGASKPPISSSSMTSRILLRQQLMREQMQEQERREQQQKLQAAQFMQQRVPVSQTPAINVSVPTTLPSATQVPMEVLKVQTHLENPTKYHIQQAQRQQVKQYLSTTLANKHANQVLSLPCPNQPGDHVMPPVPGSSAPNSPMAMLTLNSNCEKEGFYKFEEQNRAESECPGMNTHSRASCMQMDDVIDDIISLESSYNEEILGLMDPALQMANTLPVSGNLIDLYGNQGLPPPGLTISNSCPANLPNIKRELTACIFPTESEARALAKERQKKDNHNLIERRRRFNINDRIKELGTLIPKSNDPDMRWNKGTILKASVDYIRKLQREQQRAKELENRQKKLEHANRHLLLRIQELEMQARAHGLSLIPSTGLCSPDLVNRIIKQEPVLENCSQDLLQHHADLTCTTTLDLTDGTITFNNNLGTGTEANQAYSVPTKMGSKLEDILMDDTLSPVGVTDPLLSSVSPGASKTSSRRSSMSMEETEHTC
TEAD-YAP inh: TEAD-YAP interaction inhibition; inhibition, % at 9.12 µM; actives 1.4% (n = 640,000); HEK-TIYL cells, TEAD-Gal4/YAP UAS-luciferase luminescence; in the data active = inhibition above about 32%;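 also: 0% = median of test compound wells and 100% = reference inhibitor wells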
GPR151 ag: activators of human GPR151 | Q8TDV0 | PathHunter beta-arrestin GPR151 cells, luminescence | activation, % at 11.2 µM | actives 1% (n = 650,000) | AID 1508602; in the data active = activation above about 4.9%;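 also: 0% = median of compound wells and 100% = cells with positive control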
GPR151 conf act: human GPR151 activation, confirmation screen; GPR151 PathHunter beta-arrestin cells, luminescence, 90 min; % of EA-reagent control over plate median; shares compounds with GPR151 ag; 6,700 tested, under 10 active; activation, % at 11.2 µM;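 active = mean percent activation across replicates above the confirmation screen cutoff of 4.91%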
GPR119 ag: GPR119 activation, counter-screen for GPR151 activators | actives 0.3% (n = 6,700) | GPR119 PathHunter beta-arrestin cells, luminescence, 90 min; 0 = compound-well median, 100 = enzyme-acceptor control | shares compounds with GPR151 ag | AID 1508611 | activation, % at 11.2 µM;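 active = mean percent activation in the counterscreen above 29.09%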;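 also: counterscreen on off-target GPR119 to flag nonselective hits from the GPR151 activator screen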
* marks the source's active call; other numbers are inactive results; ! = not confirmed by another sample.

`N#Cc1ccc(OCC(=O)OCC(=O)NCc2ccco2)cc1` gave FBW7 activator 0, MITF inh 3, TEAD-YAP inh 4 and GPR151 ag -1.
CC1(C)CC(=O)C(Sc2ncnc3nc[nH]c23)C(=O)C1 was read as FBW7 activator 0, MITF inh 12, TEAD-YAP inh 11 and GPR151 ag -1.
Screening COC(=O)CSc1nnc(COc2ccccc2OC)n1C returned FBW7 activator 0, MITF inh 2, TEAD-YAP inh -5, GPR151 ag 5.3*, GPR151 conf act 1 and GPR119 ag 4.
`COc1ccc(C2CC(C(F)(F)F)n3ncc(C(=O)N(C)Cc4ccccc4)c3N2)cc1` (stereo unspecified) gave FBW7 activator 0, MITF inh 8, TEAD-YAP inh -13 and GPR151 ag -2.
`CCOc1cccc(CNn2cnnc2)c1OCc1ccccc1` gave FBW7 activator 0, MITF inh 3, TEAD-YAP inh 2, GPR151 ag 5.5*, GPR151 conf act 1 and GPR119 ag 9.
For CCOc1ccc(NC(=O)CC2(c3ccc(OC)cc3)C(=O)c3ccccc3C2=O)cc1 the results were FBW7 activator 1, MITF inh 13, TEAD-YAP inh 12, GPR151 ag 5.4*, GPR151 conf act 2 and GPR119 ag 5.
COc1ccc(S(=O)(=O)Cc2ccccc2)cc1N was read as FBW7 activator 0, MITF inh 2, TEAD-YAP inh -10 and GPR151 ag 1.
`CCOC(=O)C1CCCN(c2c(NCCCc3ccccc3)c(=O)c2=O)C1` (stereo unspecified) gave FBW7 activator 0, MITF inh 6, TEAD-YAP inh -13 and GPR151 ag 0.
COc1ccc2c(c1)C(=O)c1cc(OC)ccc1-2 was read as FBW7 activator 0, MITF inh 11, TEAD-YAP inh -13 and GPR151 ag -1.
For CC(=O)c1ccc(NC(=O)c2ccc(S(=O)(=O)N(C)C3CCCC3)cc2)cc1 the results were FBW7 activator 0, MITF inh 15, TEAD-YAP inh 6 and GPR151 ag 0.
Screening CC(=O)c1ccc(-c2nc(-c3cccc(NS(C)(=O)=O)c3)cnc2N)cc1 returned FBW7 activator 0, MITF inh 2, TEAD-YAP inh -4 and GPR151 ag 0.
O=C1N/C(=C\c2ccc(F)cc2)C(=O)N1Cc1ccc(Cl)cc1 was read as FBW7 activator 0, MITF inh -1, TEAD-YAP inh 15 and GPR151 ag 0.
For CC(C)(S)C(N)C(=O)O (stereo unspecified) the results were FBW7 activator 0, MITF inh 1, TEAD-YAP inh -9, GPR151 ag 5.1*!, GPR151 conf act 0 and GPR119 ag -9.
`COc1cc([N+](=O)[O-])ccc1NC(=O)c1oc(=O)c2ccccc2c1-c1ccc(C)cc1` gave FBW7 activator 0, MITF inh 9, TEAD-YAP inh -5, GPR151 ag 5.7*, GPR151 conf act 0 and GPR119 ag 16.
Screening CC(CC(=O)Nc1nc2ccc([N+](=O)[O-])cc2s1)c1ccccc1 (stereo unspecified) returned FBW7 activator 0, MITF inh 18, TEAD-YAP inh 16, GPR151 ag 6.5*, GPR151 conf act 1 and GPR119 ag 9.
COc1ccc(-c2csc3ncnc(SCc4c(C)noc4C)c23)cc1 was read as FBW7 activator 0, MITF inh -16, TEAD-YAP inh -3, GPR151 ag 8.1*, GPR151 conf act 0 and GPR119 ag -4.
CCOc1ccc(N=Cc2c(C)[nH]n(-c3ccccc3)c2=O)cc1 was read as FBW7 activator 0, MITF inh 1, TEAD-YAP inh 0 and GPR151 ag 2.
`Cc1ccc(OCCNC(=O)C(=O)Nc2ccccc2F)cc1C` gave FBW7 activator 0, MITF inh 1, TEAD-YAP inh 1, GPR151 ag 5.2*, GPR151 conf act 1 and GPR119 ag -3.
`CS(=O)(=O)N(CC(=O)Nc1cccc(F)c1)c1ccccc1Cl` gave FBW7 activator 0, MITF inh 0, TEAD-YAP inh -6, GPR151 ag 5.0*, GPR151 conf act 0 and GPR119 ag 2.
For COc1ccc(-c2noc(CNC(=O)Cc3ccc(OC)c(OC)c3)n2)cc1 the results were FBW7 activator 1, MITF inh 6, TEAD-YAP inh 7, GPR151 ag 5.1*, GPR151 conf act -1 and GPR119 ag -15.
For O=C(NCC1CCCN1S(=O)(=O)c1ccccc1)C(=O)NC1CCCCC1 (stereo unspecified) the results were FBW7 activator 0, MITF inh -9, TEAD-YAP inh -7, GPR151 ag 21*, GPR151 conf act 0 and GPR119 ag -7.
`CS(=O)(=O)c1ccc(SCC(=O)Nc2cccc(C(F)(F)F)c2)c([N+](=O)[O-])c1` gave FBW7 activator 0, MITF inh 8, TEAD-YAP inh 3 and GPR151 ag 0.
`COc1ccc(-c2csc(=Nc3ccc(F)cc3)n2CCO)cc1F` gave FBW7 activator 0, MITF inh 17, TEAD-YAP inh -28 and GPR151 ag 1.
For CS(=O)(=O)N1CCN(c2ccc(C(=O)N3CCOCC3)cc2[N+](=O)[O-])CC1 the results were FBW7 activator 1, MITF inh 13, TEAD-YAP inh 5, GPR151 ag 7.6*, GPR151 conf act 0 and GPR119 ag 1.
CCC(C)NC(=O)C1CCCN(S(=O)(=O)N2CCOCC2)C1 (stereo unspecified) was read as FBW7 activator 0, MITF inh 6, TEAD-YAP inh -1, GPR151 ag 8.8*, GPR151 conf act 0 and GPR119 ag 0.
OC1CCN(c2ncc(-c3ccc(OC(F)(F)F)cc3)cn2)CC1 was read as FBW7 activator 0, MITF inh 7, TEAD-YAP inh -12 and GPR151 ag 0.
For Cc1c(C(=O)N/N=C/c2cccc([N+](=O)[O-])c2)[nH]c2c([N+](=O)[O-])cccc12 the results were FBW7 activator 0, MITF inh 1, TEAD-YAP inh -7, GPR151 ag 5.2*, GPR151 conf act 0 and GPR119 ag -9.
`CCc1ccccc1N(CC(=O)Nc1ccccc1Cl)S(C)(=O)=O` gave FBW7 activator 0, MITF inh -5, TEAD-YAP inh 4, GPR151 ag 14*, GPR151 conf act -1 and GPR119 ag 1.
CCc1nc2ccccc2c2nn(CC(=O)N3CCOCC3)c(=O)n12 was read as FBW7 activator 0, MITF inh -6, TEAD-YAP inh -5, GPR151 ag 6.6*, GPR151 conf act 0 and GPR119 ag 2.
